This passage reports Potency results from PubChem BioAssay (NCATS).

Experiment [1] can be described thus: qHTS for Inhibitors of the Functional Ribonucleoprotein Complex (vRNP) of Lassa (LASV) Arenavirus: LASV Primary Screen - GLuc reporter signal (AID 1347082; calls by dose curve; tested in HEK293 reporter line; note: nearly all actives have a fitted effect of over 60% in size; note: potency is the fitted concentration of half-maximal effect). In general terms: Quantitative high-throughput screening tests each substance at several concentrations.
Experiment [2] in a line: qHTS for Inhibitors of the Functional Ribonucleoprotein Complex (vRNP) of Lassa (LASV) Arenavirus: Viability assay - alamar blue signal for LASV Primary Screen (AID 1347083; calls by dose curve; tested in HEK293 reporter line; note: nearly all actives have a fitted effect of over 80% in size; note: potency is the fitted concentration of half-maximal effect).
Experiment [3] in a line: qHTS for Inhibitors of the Functional Ribonucleoprotein Complex (vRNP) of Lymphocytic Choriomeningitis Arenaviruses (LCMV): Viability assay - alamar blue signal for LCMV Primary Screen (AID 1347085; calls by dose curve; tested in HEK293 reporter line; note: nearly all actives have a fitted effect of over 80% in size; note: potency is the fitted concentration of half-maximal effect).
In experiment [4] the target is Nucleoprotein (Lymphocytic choriomeningitis virus (strain Armstrong)) (UniProt P09992). As to the kind of experiment: qHTS for Inhibitors of the Functional Ribonucleoprotein Complex (vRNP) of Lymphocytic Choriomeningitis Arenaviruses (LCMV): LCMV Primary Screen - GLuc reporter signal (AID 1347086; calls by dose curve; note: nearly all actives have a fitted effect of over 70% in size; note: potency is the fitted concentration of half-maximal effect).
Experiment [5] can be described thus: qHTS of pediatric cancer cell lines to identify multiple opportunities for drug repurposing: Primary screen for TC32 cells (AID 1347089). Note: nearly all actives have a fitted effect of over 60% in size. In a few lines:
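A viability screen of TC32 cells was run over 48 h, with primary MIPE doses spanning 0.78 nM–46 µM and NPC doses 0.59 nM–46 µM. ATP luminescence (CellTiter-Glo) served as the read-out.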

Experiment [6] can be described thus: qHTS of pediatric cancer cell lines to identify multiple opportunities for drug repurposing: Primary screen for DAOY cells (AID 1347090). Note: nearly all actives have a fitted effect of over 55% in size. Note: potency is the fitted concentration of half-maximal effect. In a few lines: (§1)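 Eight- or eleven-point concentration series, 48 h treatment at 37 degrees C in growth media; readout CellTiter-Glo luminescence. Potency and efficacy were taken from the concentration-response curves.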
Experiment [7] is described as follows: qHTS of pediatric cancer cell lines to identify multiple opportunities for drug repurposing: Primary screen for SJ-GBM2 cells (AID 1347091). Note: potency is the fitted concentration of half-maximal effect. The method, boiled down: as §1
Experiment [8] can be described thus: qHTS of pediatric cancer cell lines to identify multiple opportunities for drug repurposing: Primary screen for A673 cells (AID 1347092). Note: nearly all actives have a fitted effect of over 45% in size. Note: potency is the fitted concentration of half-maximal effect. The method, boiled down: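 Titration-based qHTS on A673 cells: MIPE compounds spanned 11 points (0.78 nM to 46 µM final), NPC compounds 8 points (0.59 nM to 46 µM final). Viability after 48 h was measured by ATP luminescence.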

Experiment [9] is described as follows: qHTS of pediatric cancer cell lines to identify multiple opportunities for drug repurposing: Primary screen for SK-N-MC cells (AID 1347093). Note: potency is the fitted concentration of half-maximal effect. The method, boiled down:
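Metabolically active cells were quantified by ATP-dependent luminescence (CellTiter-Glo, 15 min at room temperature) following 48 h treatment. Cells had been plated at 500-1,000 per well and settled for 5 h beforehand.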

A short description of experiment [10]: qHTS of pediatric cancer cell lines to identify multiple opportunities for drug repurposing: Primary screen for BT-37 cells (AID 1347094). Note: potency is the fitted concentration of half-maximal effect. The method, boiled down: (§2)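 Cells seeded at 500-1,000 cells/well in growth media, rested 5 hours at 37 degrees C, 5% CO2, then dosed; MIPE compounds at 11-point (from 0.78 nM) and NPC at 8-point (from 0.59 nM) final concentrations. Viability by CellTiter-Glo luminescence after 48 hours.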

The nature of experiment [11]: qHTS of pediatric cancer cell lines to identify multiple opportunities for drug repurposing: Primary screen for NB-EBc1 cells (AID 1347095). The method, boiled down: as §2
Experiment [12] in a line: qHTS of pediatric cancer cell lines to identify multiple opportunities for drug repurposing: Primary screen for U-2 OS cells (AID 1347096). Note: nearly all actives have a fitted effect of over 50% in size. In a few lines:
(§3)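 Cells (500-1,000/well) in growth media were settled 5 h at 37 degrees C, then given compounds for 48 h. Viability was read as CellTiter-Glo luminescence. Primary runs used MIPE at 11 points (0.78 nM-46 µM) and NPC at 8 points (0.59 nM-46 µM); follow-ups used 11 points.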

Experiment [13] in a line: qHTS of pediatric cancer cell lines to identify multiple opportunities for drug repurposing: Primary screen for SK-N-SH cells (AID 1347098).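 Note: DMSO served as neutral control and bortezomib at 2.3 µM as positive control; nearly all actives have a fitted effect of over 65% in size.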 In a few lines: (§4)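 Cells (500-1,000/well) rested 5 h, then received compounds for 48 h; metabolically active cells were measured by CellTiter-Glo luminescence. Final concentrations spanned up to 46 µM (MIPE, 11-point) or 0.59 nM-46 µM (NPC, 8-point) in primary screens, 11-point in follow-ups.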

Experiment [14] is described as follows: qHTS of pediatric cancer cell lines to identify multiple opportunities for drug repurposing: Primary screen for NB1643 cells (AID 1347099). Note: nearly all actives have a fitted effect of over 50% in size. Note: potency is the fitted concentration of half-maximal effect. The method, boiled down:
as §2

Experiment [15] in a line: qHTS of pediatric cancer cell lines to identify multiple opportunities for drug repurposing: Primary screen for LAN-5 cells (AID 1347100). Note: potency is the fitted concentration of half-maximal effect. In a few lines:
as §3

Experiment [16] is described as follows: qHTS of pediatric cancer cell lines to identify multiple opportunities for drug repurposing: Primary screen for BT-12 cells (AID 1347101). Note: nearly all actives have a fitted effect of over 25% in size. Note: potency is the fitted concentration of half-maximal effect. In a few lines: as §4
The nature of experiment [17]: qHTS of pediatric cancer cell lines to identify multiple opportunities for drug repurposing: Primary screen for Rh18 cells (AID 1347102). Note: nearly all actives have a fitted effect of over 65% in size. The method, boiled down:
as §3

Experiment [18] in a line: qHTS of pediatric cancer cell lines to identify multiple opportunities for drug repurposing: Primary screen for OHS-50 cells (AID 1347103). Note: nearly all actives have a fitted effect of over 40% in size. Note: potency is the fitted concentration of half-maximal effect. The method, boiled down:
as §4

Experiment [19] in a line: qHTS of pediatric cancer cell lines to identify multiple opportunities for drug repurposing: Primary screen for Saos-2 cells (AID 1347097). Note: nearly all actives have a fitted effect of over 40% in size. Note: potency is the fitted concentration of half-maximal effect. In a few lines: as §2

Records with an inconclusive call do not appear. Calls of active or inactive are those of the source. Unless noted, calls come from the whole dose curve; as a rule, active = well fitted curve in the direction sought with a large enough effect; inconclusive = small, poorly fitted or top-dose-only effect, or another doubt; inactive = no such curve, though single readings can be large; an effect the other way counts as inactive or inconclusive.

Nucleoprotein (Lymphocytic choriomeningitis virus (strain Armstrong)), sequence (P09992 whole entry, looked up): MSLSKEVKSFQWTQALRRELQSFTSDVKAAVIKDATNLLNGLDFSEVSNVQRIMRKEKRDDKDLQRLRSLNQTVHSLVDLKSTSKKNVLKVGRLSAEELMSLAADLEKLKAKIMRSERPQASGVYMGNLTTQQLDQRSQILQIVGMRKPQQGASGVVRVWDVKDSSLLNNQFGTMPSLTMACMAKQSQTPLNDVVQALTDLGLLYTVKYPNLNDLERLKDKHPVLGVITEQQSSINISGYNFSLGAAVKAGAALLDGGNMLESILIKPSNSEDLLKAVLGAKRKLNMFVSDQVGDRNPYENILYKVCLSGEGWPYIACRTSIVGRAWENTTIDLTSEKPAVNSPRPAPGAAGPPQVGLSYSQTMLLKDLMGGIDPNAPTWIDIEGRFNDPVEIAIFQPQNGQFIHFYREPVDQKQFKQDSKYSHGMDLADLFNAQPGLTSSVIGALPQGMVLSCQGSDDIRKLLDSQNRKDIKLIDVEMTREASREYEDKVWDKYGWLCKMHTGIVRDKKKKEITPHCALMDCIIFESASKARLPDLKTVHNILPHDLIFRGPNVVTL

`CC(C)N(CCNC(=O)CN1CCCC1=O)C(C)C`: the Potency entry in experiment [1], in experiment [2], in experiment [3], in [4], in [5] and in experiment [6] was “inactive” throughout. Besides, the Potency entry in experiment [7], in experiment [8], in experiment [9], in [10], in [11] and in [12] was “inactive” throughout. Also, the Potency entry in experiment [13], in experiment [14], in experiment [15], in [16], in experiment [17] and in experiment [18] was “inactive” throughout.
For `N#C[C@H](O[C@@H]1O[C@H](CO[C@@H]2O[C@H](CO)[C@H](O)[C@H](O)[C@H]2O)[C@H](O)[C@H](O)[C@H]1O)c1ccccc1`, the Potency is 17.2 µM (active) in experiment [1]; 19.3 µM (active) in experiment [2]; 38.5 µM (active) in experiment [3]; 24.3 µM (active) in [4]; 23.5 µM (active) in [6]; 26.4 µM (active) in experiment [7]. The Potency in experiment [8] is 29.6 µM (active); in experiment [9], 10.5 µM (active); in [10], 24.3 µM (active); in experiment [19] it was 18.7 µM (active); in [14] it was 11.8 µM (active); in experiment [15] it was 23.5 µM (active). The Potency was 24.3 µM (active) in experiment [16] and 21.7 µM (active) in [18]. Besides, the Potency entry in [5], in experiment [11] and in experiment [12] was “inactive” throughout.
In the case of `C=CC(=O)NCNC(=O)C=C`, the Potency entry in [1], in experiment [2], in [3], in [4], in [5] and in experiment [6] was “inactive” each time. Moreover, the Potency entry in [7], in [8], in experiment [9], in [10], in experiment [11] and in [12] was “inactive” in each case. For the same compound, the Potency entry in experiment [13], in [14], in experiment [15], in experiment [16], in [17] and in [18] was “inactive” throughout.
As to `O=C(O)CCCOc1ccc(Cl)cc1Cl`, the Potency result in experiment [1], in experiment [2], in [3], in [4], in experiment [5] and in experiment [6] was “inactive” throughout. The Potency result in experiment [7], in experiment [9], in [10], in [11], in experiment [12] and in experiment [14] was “inactive” each time. Besides, the Potency entry in [15], in [16] and in experiment [17] was “inactive” in each case. In addition, in experiment [8], the Potency was 0.313 µM (active).
Turning to `Cc1ccc(Cl)c(O)c1`, the Potency result in [1], in [2], in [3], in experiment [4], in experiment [5] and in [6] was “inactive” throughout. Besides, the Potency result in experiment [7], in experiment [8], in experiment [9], in experiment [10], in experiment [11] and in [12] was “inactive” each time. For the same compound, the Potency result in experiment [19], in [13], in [14], in experiment [15], in [16] and in [17] was “inactive” in each case. Besides, in experiment [18], the Potency entry is “inactive”.
With `C[C@@H]1[C@H](O)[C@@H](C)C=CC=CCCC=CC=CC=CC=C[C@H](O[C@H]2O[C@@H](C)[C@H](O)[C@@H](N)[C@@H]2O)CC2O[C@](O)(C[C@@H](O)[C@H](O)CC[C@@H](O)C[C@@H](O)C[C@@H](O)CC(=O)O[C@H]1C)C[C@H](O)[C@H]2C(=O)O`, the Potency entry in experiment [1], in experiment [2], in experiment [3], in [4], in [5] and in experiment [6] was “inactive” each time. Moreover, the Potency entry in [7], in [8], in [9], in experiment [10], in [11] and in [19] was “inactive” throughout. Moreover, the Potency result in experiment [13], in experiment [14], in experiment [15], in [16], in experiment [17] and in experiment [18] was “inactive” in each case.
As to `COC(=O)c1cncn1C(C)c1ccccc1` (stereo not drawn), the Potency result in [1], in experiment [2], in [3], in [4], in experiment [5] and in experiment [6] was “inactive” in each case. For the same compound, the Potency result in experiment [7], in experiment [8], in experiment [9], in experiment [10], in [11] and in experiment [13] was “inactive” in each case. For the same compound, the Potency result in experiment [14], in experiment [15], in experiment [16], in experiment [17] and in experiment [18] was “inactive” in each case.
